Laboratory results published in PubChem BioAssay (NCATS).
Unmarked numbers belong to inactive results. Active and inactive are the calls of the source. The call rests on the fitted dose curve; in most records, active means well fitted inhibition curve with a large enough effect; inconclusive means small, poorly fitted or top-dose-only effect; inactive means flat fitted curve, though single readings scatter.

Target: Flap endonuclease 1 (Homo sapiens) (UniProt P39748)
Test: qHTS Validation Assay for the Inhibitors of Human Flap endonuclease 1 (FEN1) (AID 488816)
Conditions: FEN1 nuclease activity, fluorogenic DNA substrate; series mostly up to 57.1 µM; activity, negative = inhibition: at the top concentration
From the text: The major human flap endonuclease FEN1 is an efficient structure-specific enzyme that recognizes and cleaves a 5'-unannealed DNA flap. It belongs to the RAD2 family nucleases, which are involved in DNA metabolism and are highly conserved in prokaryotes and eukaryotes. FEN1 is a key enzyme in DNA replication, repair and maintenance of genomic stability. 5'-flap removal by FEN1 is critical for Okazaki fragment processing during lagging strand DNA synthesis, long-patch base excision repair (LP BER), and regulating or facilitating recombination events. […] Deletion of the yeast FEN1 gene, i.e. rad27, results in an increased frequency of short DNA (3-32 bp) repeats, micro- and mini-satellite formation, trinucleotide repeat expansion, spontaneous recombination events, and a severe growth defect in association with cell cycle arrest in late S/G2 phase. […] Cells from fen1-/- blastocysts show increased apoptotic cell death after ionizing radiation treatment, and chicken cells lacking the fen1 gene are hypersensitive to DNA alkylating agents, e.g. methylmethane sulfonate (MMS) and N-methyl-N'-nitro-N-nitrosoguanidine (MNNG), as well as hydrogen peroxide.
FEN1 is found to be increased in many human cancers, including lung, brain cancer, gastric cancer, prostate cancer, pancreatic cancer and breast cancer. […] In particular, elevation of FEN1 in hormone refractory human prostate cancer cells correlates with resistant to various anticancer agents including ionizing radiation, doxorubicin, paclitaxel and vinblastine.
Three uL of reagents (buffer in column 3 and 4 as negative control and 10 nM FEN1 in columns 1, 2, and 5-48) were dispensed into 1,536-well black solid-bottomed plate. Compounds (23 nL) were transferred via Kalypsys pin tool equipped with 1536-pin array (10 nL slotted pins, V&P Scientific, San Diego, CA). The plates were then incubated for 15 min at room temperature, and 1 uL substrate (50 nM final concentration) were added to start the reaction read twice at 0 min read and 15 min on ViewLux reader. Throughout the screen, reagent bottle and all liquid lines were chilled and made light-tight to minimize reagent degradation. All screening operations were performed on a fully integrated robotic system (Kalypsys, San Diego, CA) containing one RX-130 and two RX-90 anthropomorphic robotic arms (Staubli, Duncan, SC). Library plates were screened starting from the lowest and proceeding to the highest concentration, and a "double-dipping" step of the highest concentration was required to access higher concentrations of compounds. Vehicle-only plates, with DMSO being pin-transferred to the entire column 5-48 compound area, were inserted uniformly at the beginning and the end of each library in order to monitor for and record any shifts in the background, which can be affected by reagent dispensers or loss in enzyme activity overtime. Screening data was corrected, normalized, and concentration-effect relationships were derived by using publicly-available curve fitting algorithms developed in-house (http://ncgc.nih.gov/pub/openhts). A four parameter Hill equation was fitted to the concentration-response data by minimizing the residual error between the modeled and observed responses.
On the % scale 0 is the no-effect control and ±100 the full control effect.

Sequence of Flap endonuclease 1 (Homo sapiens) (P39748 whole entry, looked up): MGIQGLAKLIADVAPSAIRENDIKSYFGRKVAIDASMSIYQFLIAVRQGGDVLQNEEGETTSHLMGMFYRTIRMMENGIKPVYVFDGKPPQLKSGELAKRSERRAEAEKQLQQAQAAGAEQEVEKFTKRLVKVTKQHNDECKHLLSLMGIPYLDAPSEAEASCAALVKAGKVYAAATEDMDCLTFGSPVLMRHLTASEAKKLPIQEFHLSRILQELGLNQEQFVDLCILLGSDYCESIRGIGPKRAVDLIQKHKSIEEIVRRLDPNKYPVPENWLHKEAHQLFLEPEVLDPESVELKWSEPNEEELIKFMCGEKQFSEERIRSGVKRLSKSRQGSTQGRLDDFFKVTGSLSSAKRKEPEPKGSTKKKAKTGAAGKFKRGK

SMILES	activity, negative = inhibition	outcome
CC(C)(C)NCC(O)c1ccccc1Cl (stereo not given)	-4%	–
NCCc1ccc(O)cc1	-8.62%	–
O=c1[nH]oc2c1CCNC2	-0.626%	–
CN1C(=O)CCS(=O)(=O)C1c1ccc(Cl)cc1 (stereo not given)	-3.83%	–
Cc1ncsc1CCCl	3.15%	–
C=C(C)[C@H]1CN[C@H](C(=O)O)[C@H]1CC(=O)O	-8.2%	–
O=C(O)CCCc1ccc(N(CCCl)CCCl)cc1	-2.16%	–
CC(NC(C)(C)C)C(=O)c1cccc(Cl)c1 (stereo not given)	-4.4%	–
CC(=O)N1CCN(c2ccc(OC[C@H]3CO[C@](Cn4ccnc4)(c4ccc(Cl)cc4Cl)O3)cc2)CC1	-8.38%	–
CC(C)N(CCC(C(N)=O)(c1ccccc1)c1ccccn1)C(C)C (stereo not given)	–	inactive
COc1ccc2c(c1OC)C(=O)O[C@H]2[C@@H]1c2cc3c(cc2CCN1C)OCO3	-4.43%	–
O=C(CCCN1CCC2(CC1)C(=O)NCN2c1ccccc1)c1ccc(F)cc1	-3.53%	–
O=P1(N(CCCl)CCCl)NCCCO1 (stereo not given)	-3.41%	–
CCCCC/C=C\C/C=C\C/C=C\C/C=C\CCCC(=O)NCC(=O)O	-24.6%	–
CC(C)c1cccc(C(C)C)c1O	-9.74%	–
